An excerpt weighted towards active compounds, which were near 4.5% of everything screened.
tim10-1 inh: growth inhibitors of tim10-1 mutant yeast, primary screen, luminescence, uHTS; inhibition, % at 20 µM; AID 463190, 2010; 330,000 tested, 2.2% active; S. cerevisiae tim10-1 ts strain growth, BacTiter-Glo, 24 h;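 active = inhibition of at least 40%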;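 note: mutant grown at 25 °C; 0% = DMSO wells with yeast and 100% = wells holding no yeast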
PfHsp90 yeast 2: growth inhibition of PfHsp90-expressing yeast, primary screen, antimalarial PfHsp90 inhibitor project, S. cerevisiae, BacTiter-Glo luminescence, single point, set 2; BacTiter-Glo ATP, 48 h; yeast lacking PDR1 and PDR3 efflux regulators; inhibition, % at 9.4 µM; 310,000 tested, 0.32% active;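 active = every replicate shows inhibition above about 80%, whatever the replicate mean, limit read from the data; inconclusive = mean inhibition reaches the set limit but some replicate falls short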;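 note: 0% = DMSO neutral controls and 100% = 20 µM radicicol positive controls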
tim23-1 inh: growth inhibitors of tim23-1 mutant yeast, primary screen, luminescence, uHTS; AID 463212, 2010; inhibition, % at 20 µM; 330,000 tested, 1.3% active; S. cerevisiae tim23-1 growth, BacTiter-Glo luminescence, 24 h;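 active = growth inhibition of the mutant yeast at or above 50%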;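 note: temperature-sensitive mutant grown at 25 °C; plate controls were DMSO-treated mutant yeast for no effect and medium wells lacking yeast for full effect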
SKKanGAS inh: S. pyogenes SKKanGAS growth inhibitors in kanamycin, primary screen, streptokinase expression inhibitor project, SKKanGAS strain, BacTiter-Glo luminescence | 6 h | inhibition, % at 7.5 µM | 300,000 tested, 1.3% active | AID 1662, 2009;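 active = mean replicate score, as percent of positive control median, at least 50; inconclusive = mean below 50 but one replicate at or above 50; inactive = mean and every replicate below 50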;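 note: strain carries kanamycin resistance gene driven by streptokinase promoter and grows in 40 µg/ml kanamycin; loss of luminescence reflects streptokinase promoter inhibition or plain growth inhibition; 0% = median of DMSO wells and 100% = positive control at its reference dose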
NLRP3 yeast inh: NALP3 inflammasome inhibitors in reconstituted yeast, primary screen, luminescence, uHTS. inhibition, % at 10 µM. 330,000 tested, 0.39% active. Yeast reconstituted NLRP3/ASC/caspase-1, beta-gal luminescence, 24 h;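 active = inhibition of 50% or more; inactive = inhibition below 50%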;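 note: plate controls were induced DMSO wells for no effect and uninduced yeast grown without galactose for full effect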
TIM10 inh: growth inhibitors of isogenic TIM10 control yeast, primary screen, counter-screen for tim10-1 yeast inhibitor project, luminescence, uHTS; 330,000 tested, 1.4% active; inhibition, % at 10 µM; S. cerevisiae TIM10 strain growth, BacTiter-Glo luminescence, 24 h; AID 463195, 2010;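 active = inhibition of 40% or more at the single tested concentration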;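 note: wild-type TIM10 isogenic control strain grown at permissive 25 °C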
tim10-1 confirm: growth inhibitors of tim10-1 mutant yeast, confirmation, single concentration, luminescence, S. cerevisiae. shares compounds with tim10-1 inh. S. cerevisiae tim10-1 ts strain growth, BacTiter-Glo, 24 h. inhibition, % at 20 µM. 7,400 tested, 56% active. AID 463213, 2010;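 active = inhibition of yeast growth at or above a set limit in either of two repeat tests at 20 µM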;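 note: tim10-1 mutant grown at permissive 25 °C to find synthetic lethal compounds; 0% = DMSO yeast wells and 100% = medium wells without yeast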
* = called active by the depositor.

NC(=O)c1oc2ccccc2c1NC(=O)c1ccc(F)cc1 was read as tim10-1 inh 14.3, PfHsp90 yeast 2 -12.5, tim23-1 inh 14.0, SKKanGAS inh -5.0, NLRP3 yeast inh 16.0 and TIM10 inh 13.4.
CN(C)c1ccnc2sc(C(=O)c3ccc(Br)cc3)c(N)c12 was read as tim10-1 inh 42.9*, PfHsp90 yeast 2 2.0, tim23-1 inh 33.0, SKKanGAS inh 21.0, NLRP3 yeast inh 3.3, TIM10 inh 28.6 and tim10-1 confirm 9.4.
`O=C(O)C1=CC[C@@H](c2ccc(Cl)cc2)N(S(=O)(=O)c2ccc(Cl)cc2)[C@H]1c1cccc(Cl)c1` gave tim10-1 inh 40.2*, PfHsp90 yeast 2 -7.5, tim23-1 inh 9.3, NLRP3 yeast inh 5.5, TIM10 inh -7.7 and tim10-1 confirm 12.6.
COC(=O)Sc1nc(N2CCOCC2)c2c(c1C#N)CC(C)(C)OC2 was read as tim10-1 inh 45.4*, PfHsp90 yeast 2 9.9, tim23-1 inh 5.7, SKKanGAS inh 4.6, NLRP3 yeast inh -5.3, TIM10 inh 38.8 and tim10-1 confirm 31.4*.
`O=C(NC(=S)NCc1ccc2c(c1)OCO2)c1ccccc1` gave tim10-1 inh 45.1*, PfHsp90 yeast 2 -65.1, tim23-1 inh 49.6, SKKanGAS inh -10.7, NLRP3 yeast inh 11.5, TIM10 inh 34.9 and tim10-1 confirm 24.6.
For CCOC(=O)c1cnc(-n2nc(C)cc2C)nc1NNc1ncc(-c2ccccc2)cn1 the results were tim10-1 inh 54.2*, tim23-1 inh 36.1, SKKanGAS inh 27.8, NLRP3 yeast inh 20.2, TIM10 inh 11.3 and tim10-1 confirm 16.2.
CC(C)(C)C(=O)NNC(=O)C1CC1(c1ccccc1)c1ccccc1 (centres undefined) was read as tim10-1 inh -11.8, PfHsp90 yeast 2 10.9, tim23-1 inh 19.0, SKKanGAS inh -0.7, NLRP3 yeast inh 17.7 and TIM10 inh 16.7.
`Cc1ccc(/C=C(\C#N)c2nn(-c3ccccc3)c(N)c2C#N)cc1` gave tim10-1 inh 40.4*, PfHsp90 yeast 2 8.6, tim23-1 inh 29.1, SKKanGAS inh 26.6, NLRP3 yeast inh 22.7, TIM10 inh 24.9 and tim10-1 confirm 23.8.
`CC(C)Cn1c(=O)c2c(nc3n2CCCN3Cc2ccccc2)n(C)c1=O` gave tim10-1 inh 42.0*, PfHsp90 yeast 2 -8.6, tim23-1 inh 27.9, SKKanGAS inh -15.3, NLRP3 yeast inh -7.6, TIM10 inh 14.9 and tim10-1 confirm 28.4.
For CCc1ccc(OCC2c3cc(OC)c(OC)cc3CCN2C(=S)NC)cc1 (centres undefined) the results were tim10-1 inh 48.3*, PfHsp90 yeast 2 3.5, tim23-1 inh 24.9, SKKanGAS inh 2.1, NLRP3 yeast inh 3.7, TIM10 inh 13.9 and tim10-1 confirm -15.2.
N#C/C(=C\c1c[nH]c2ccccc12)c1nnc2n1CCCCC2 was read as tim10-1 inh 11.7, PfHsp90 yeast 2 -0.6, tim23-1 inh 10.2, SKKanGAS inh -17.2, NLRP3 yeast inh 14.6 and TIM10 inh 3.3.
For CC(C)Sc1cc(N2CCOCC2)nc(-c2ccccc2)n1 the results were tim10-1 inh -7.2, PfHsp90 yeast 2 -49.8, tim23-1 inh 22.8, SKKanGAS inh -4.0, NLRP3 yeast inh 14.8 and TIM10 inh 8.1.
For Cc1ccc(/C=C/C(=O)c2c(C)cc(C)[nH]c2=O)cc1 the results were tim10-1 inh 42.9*, tim23-1 inh 26.7, SKKanGAS inh -1.6, NLRP3 yeast inh 3.0, TIM10 inh 30.9 and tim10-1 confirm 38.5*.
FC(F)(F)c1cccc(Sc2nc(-c3ccccc3)nnc2C(F)(F)F)c1 was read as tim10-1 inh 39.5, PfHsp90 yeast 2 4.0, tim23-1 inh 21.8, SKKanGAS inh -12.8, NLRP3 yeast inh 3.1 and TIM10 inh 15.2.
For c1ccc(CSc2nc3ncncc3[nH]2)cc1 the results were tim10-1 inh 6.0, PfHsp90 yeast 2 -2.4, tim23-1 inh 17.2, SKKanGAS inh -12.8, NLRP3 yeast inh 5.9 and TIM10 inh 2.8.
